Only some compounds are listed: those with a hit (about 3.1% of all), similar ones and a draw of the others.
MITF TRPM1 HTS = activators of MITF-driven TRPM1 promoter activity in SK-MEL-5 cells; SK-MEL-5 TRPM1-promoter luciferase, 24 h; % of positive control, neutral wells = 0; activation, % at 12.5 µM; 0.75% of 300,000 active; AID 588334;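 active = mean activation of at least 80% with every replicate also reaching 80%; inconclusive = mean reaches 80% but some replicate falls short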;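 note: 0% = neutral control wells and 100% = parthenolide positive control wells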
Statin myotox sup = protects C2C12 myotubes from simvastatin toxicity. ATP luminescence, 48 h; scaled: DMSO 0, geranylgeraniol control 100. rescue of ATP level, % at 7.49 µM. 0.78% of 330,000 active. AID 602340;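 active = mean ATP rescue above about 67%, or every replicate alone reaching that limit, limit read from the data, passing the limit was not always enough; inconclusive = no clear call, values can overlap the other calls; inactive = mean under the limit and some replicate under it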;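 note: myotubes were challenged with 10 µM simvastatin during compound exposure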
Wnt act = Wnt/beta-catenin pathway activation | Wnt/beta-catenin reporter cell assay, activator, plate reader | activation, % at 9.35 µM | 1.2% of 300,000 active | AID 743398; in the data active = activation above about 30%, passing the limit was not always enough; inconclusive = no clear call, values can overlap the other calls;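 note: 0% = neutral control wells and 100% = positive control wells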
esBAF inh = blocks esBAF chromatin remodeling in mouse ES cells; Bmi1-luciferase knock-in reporter, 24 h; 100% = twice the neutral-well signal; reporter increase, % at 12.5 µM; 2% of 350,000 active; AID 602393; in the data active = activation above about 40%; inconclusive = no clear call, values can overlap the other calls;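 note: 0% = median of the plate's neutral control wells and 100% = double that signal; a rise in the Bmi1 reporter signal indicates esBAF inhibition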
Rtt109 Vps75 = inhibitors of Candida albicans Rtt109/Vps75 histone acetyltransferase | purified Rtt109/Vps75, ThioGlo CoA-SH fluorescence, 4 h | Q5AAJ8 | AID 540336 | 0.16% of 330,000 active | inhibition, % at 34.9 µM;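 active = inhibition of at least 50% in every replicate; inconclusive = best replicate reaches 50% inhibition but some replicates fall short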
Target sequence (Q5AAJ8 whole entry, looked up): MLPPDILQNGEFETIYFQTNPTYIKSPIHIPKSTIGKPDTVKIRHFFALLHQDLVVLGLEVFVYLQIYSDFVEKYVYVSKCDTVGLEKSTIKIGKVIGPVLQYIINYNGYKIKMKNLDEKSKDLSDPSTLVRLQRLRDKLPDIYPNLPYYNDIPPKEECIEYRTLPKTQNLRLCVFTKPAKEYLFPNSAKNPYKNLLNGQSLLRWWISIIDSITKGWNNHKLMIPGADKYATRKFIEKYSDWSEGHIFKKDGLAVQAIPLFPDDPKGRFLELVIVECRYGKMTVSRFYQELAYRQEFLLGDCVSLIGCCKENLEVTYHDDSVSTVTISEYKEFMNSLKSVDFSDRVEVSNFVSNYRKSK
Starred values were filed as active, the others as inactive; ? = inconclusive; . = not tested or not shown.

SMILES	MITF TRPM1 HTS	Statin myotox sup	Wnt act	esBAF inh	Rtt109 Vps75
CCCC(=O)Nc1ccc2c(c1)C(=O)N(C)C[C@H](OC)[C@H](C)CN(Cc1ccncc1)[C@@H](C)CO2	.	3.1	.	-1.1	.
Cc1ccc(NC(=O)Nc2ccc3c(c2)CCC3)c(C)c1	23.0	8.3	2.5	7.1	-3.8
Cc1ccc(S(=O)(=O)Nc2ccc3c(c2)C(=O)N([C@@H](C)CO)C[C@H](C)[C@@H](CN(C)C(=O)Nc2ccc(F)cc2)OCCCC[C@@H](C)O3)cc1	.	.	.	1.1	.
CCCCCCC(=O)N(O)C1CC(=O)N(c2ccc(C)cc2)C1=O (configuration not stated)	-13.0	-12.2	7.2	-9.6	10.5
O=C(Nc1ccc2c(c1)[C@@H]1C[C@@H](CC(=O)N3CCCCC3)O[C@H](CO)[C@@H]1O2)c1cccnc1	.	1.4	.	-2.2	.
C/C=C/c1ccc2c(c1)O[C@H](CN(C)C(=O)C1CCOCC1)[C@@H](C)CN([C@@H](C)CO)S2(=O)=O	.	4.1	.	-1.5	.
CC(C)CCn1nnnc1C(c1ccccc1)N1CCN(C)CC1 (configuration not stated)	0.7	-15.0	.	-11.4	.
CCOC(=O)c1cccc(NC(=O)C2CCCO2)c1 (configuration not stated)	-5.5	101.7*	-5.1	0.0	3.1
CCCCCCCC(=O)N/N=C/c1ccc(Br)cc1	3.1	133.5*	.	-7.0	-0.6
O=C(NC1=NCCS1)c1cccc(Br)c1	.	10.0	41.9*	48.3*	-0.8
CNS(=O)(=O)c1ccc(NCC2COc3ccccc3O2)c([N+](=O)[O-])c1 (configuration not stated)	14.9	-5.6	.	43.9*	9.0
CC1CCc2c(C(=O)NCc3ccccn3)csc2C1 (configuration not stated)	43.4	.	15.1	.	2.4
CC(=O)NCCC(=O)Nc1nc(-c2ccc3ccccc3c2)cs1	9.3	13.2	3.7	26.0	1.3
COc1ccc(C(=O)Nc2sc(C)c(C)c2CN2CC(C)OC(C)C2)cc1 (configuration not stated)	9.9	-0.2	9.5	72.4*	-0.6
COc1ccc(CN(C)C[C@@H]2Oc3ccc(NS(=O)(=O)c4c(C)noc4C)cc3CC(=O)N([C@H](C)CO)C[C@H]2C)cc1	.	33.4	.	4.7	.
Nc1nc(Nc2ccccc2)sc1C(=O)c1ccccc1	.	.	50.5*	.	-1.0
CC12CCC(C(=O)Nc3nc4ccc(Br)cc4s3)(OC1=O)C2(C)C (configuration not stated)	44.1	.	53.3*	.	10.5
COc1ccc(NC(=O)Nc2ccc3c(c2)C(=O)N([C@@H](C)CO)C[C@H](C)[C@H](CN(C)S(=O)(=O)c2ccc(Cl)cc2)OCCCC[C@@H](C)O3)cc1	.	.	.	6.8	.
C[C@@H]1CN([C@H](C)CO)C(=O)c2cc(C#Cc3cccc(F)c3)cnc2O[C@H]1CN(C)C(=O)C1CCCCC1	.	28.4	.	.	.
C[C@@H]1CN([C@@H](C)CO)S(=O)(=O)c2ccc(/C=C/c3ccccc3)cc2O[C@@H]1CN(C)C(=O)NC1CCCC1	.	92.6*	.	5.1	.
CN=C1S/C(=C\c2ccc(N3CCCC3)c(F)c2)C(=O)N1C	4.9	7.6	-4.0	30.9	-1.3
Cc1noc(C)c1S(=O)(=O)Nc1ccc2c(c1)CC(=O)N([C@H](C)CO)C[C@@H](C)[C@H](CN(C)Cc1ccc(-c3ccccc3)cc1)O2	.	111.0*	.	1.0	.
COCCNC(=S)N/N=C1\CC(C)CC(C)(C)C1 (configuration not stated)	2.1	-1.3	33.9*	-3.9	-4.1
O=C(CC(c1ccccc1O)N1CCCCC1)N1CCCCC1 (configuration not stated)	.	.	38.5*	.	17.0
CCCC(=O)Nc1ccc2c(c1)C(=O)N(C)C[C@@H](OC)[C@@H](C)CN(Cc1ccccc1F)[C@H](C)CO2	.	29.1	.	0.9	.
SMILES	MITF TRPM1 HTS	Statin myotox sup	Wnt act	esBAF inh	Rtt109 Vps75
O=C(Nc1ccc(-c2ccc(N3CCCCC3)nn2)cc1)c1ccco1	98.6*	-35.0	22.1	59.6*	0.7
N#Cc1ccc(C(=O)N2CCCCC2c2cc(C(=O)Nc3cccc(C#N)c3)no2)cc1 (configuration not stated)	.	-0.7	35.6*	-0.2	.
CCOc1ccc(-c2nc3n(c(=O)c2C#N)CCCS3)cc1	3.1	103.0*	.	13.2	-8.5
Cc1ccc(/C=C/C(=O)Nc2ccc(N(C)C)cc2)o1	114.9*	1.9	.	52.0*	-9.9
Cc1cccc(NC(=O)C2CCCN2C(=O)OCC(C)C)c1 (configuration not stated)	.	.	-5.6	-0.4	.
S=C(Nc1ccccn1)c1ccccn1	.	-1.3	-3.4	5.3	-9.4
CCN(Cc1ccncc1)C(=O)c1cc(COc2ccc(F)cc2Cl)on1	17.0	14.9	2.8	13.8	5.7
CCSc1ncc(/C=N/Nc2ccccc2)n1C	45.4	91.8*	8.8	26.0	-2.4
O=C(Nc1ccc(N2CCOCC2)c(Cl)c1)c1ccc(F)cc1	121.9*	-23.6	16.0	?	.
O=C(CSc1nnnn1-c1ccc(Cl)cc1)NC(=O)Nc1ccc2c(c1)OCCO2	75.6	52.5	38.4*	56.1*	-7.4
CCc1ccc(C(=O)CSc2nnc(C3CC3)n2C2CC2)cc1	39.0	-7.2	-5.1	40.9*	0.6
Cn1c(C(=O)NCc2ccccn2)cc2c(=O)n3ccccc3nc21	?	7.7	.	53.6*	.
C[C@@H]1CN([C@@H](C)CO)C(=O)c2cccc(NC(=O)c3cnccn3)c2O[C@@H]1CN(C)S(=O)(=O)c1cn(C)cn1	.	.	.	-0.1	.
CC(=O)Nc1ccc(/C=C2\Sc3ccccc3C2=O)cc1	.	.	8.1	.	0.9
O=C(N/N=C/c1ccc[nH]1)c1cc2ccccc2cc1O	32.3	-7.2	7.9	52.8*	3.4
CS(=O)(=O)c1ccc(-c2cccc(NC(=O)c3ccc(Br)o3)c2)nn1	-16.5	-20.6	-5.2	.	2.0
N#C/C(=C/c1ccc(N2CCOCC2)o1)c1ccc(Cl)cc1	105.9*	4.4	-14.5	?	6.5
Cc1cc(-c2ccncc2)n2ncc(-c3ccccc3)c2n1	.	5.9	19.2	16.8	.
O=C1c2ccccc2C(=O)N1CCSc1nncs1	12.9	5.1	.	4.0	-2.2
COC(=O)c1cccc(N2CCCC2=O)c1	3.3	-5.0	-2.0	-0.8	-0.5
CN(C(=O)COC(=O)c1cncc(Br)c1)C1CCCCC1	0.5	-3.4	-0.1	0.0	12.5
